Measured values taken from paper PMC5540273 (PLoS ONE, 2017).

How the values were obtained:
Conditions in all cases: concentration: 1 μM, replicates: in singlicate; n = 1
[1] = test system: SGK2
[2] = test system: SGK3
[3] = test system: SGK
[4] = test system: SIK2
[5] = test system: SIK
[6] = test system: SLK
[7] = test system: T1, SNARK
T1 construct: gene NUAK2

[8] = test system: SNRK
[9] = test system: SRC
[10] = test system: SRMS
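Further: KINOMEscan kinase panel screen.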

| SMILES | %Inh [1] [%] | %Inh [2] [%] | %Inh [3] [%] | %Inh [4] [%] | %Inh [5] [%] | %Inh [6] [%] | %Inh [7] [%] | %Inh [8] [%] | %Inh [9] [%] | %Inh [10] [%] |
| --- | --- | --- | --- | --- | --- | --- | --- | --- | --- | --- |
| Cc1ccc(Oc2ccc(Nc3ncnc4cc[nH]c34)cc2C)cn1 | 5 | 5 | 12 | 0 | 21 | 10 | 6 | 32 | 16 | 22 |
| Cc1nnc(-c2ccc(C)c(-c3ccc(C(=O)O)cc3)c2)o1 [GW608005] | 0 | 0 | 0 | 0 | 0 | 0 | 5 | 0 | 0 | 0 |
| COc1cc(OC)cc(-c2cc3cnc(N)nc3nc2NC(=O)NC(C)(C)C)c1 | 0 | 17 | 0 | 0 | 6 | 0 | 0 | 1 | 0 | 0 |
| CCc1nc(-c2cccc(C)c2)c(-c2ccncc2)s1 | 0 | 0 | 0 | 4 | 2 | 26 | 0 | 9 | 0 | 0 |
